Screening results deposited in PubChem by National Center for Advancing Translational Sciences (NCATS).
Rows were chosen to be rich in hits. Some 19% of all compounds tested hit in one or more screens of this group.
KB-V1 MDR tox = KB-V1 MDR subline cytotoxicity; KB-V1 MDR cells viability, CellTiter-Glo, 72 h; Potency, µM (doses to about 46.1 µM), most hits filed as cytotoxic; 3.4% of 400,000 active; AID 1347076; further: nearly all actives have a fitted effect of over 60% in size
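Cells of the MDR subline KB-V1 are plated, dosed with compound at multiple concentrations, and incubated 72 h at 37 degrees C; CellTiter-Glo is then added and luminescence read after 10 min.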
HT1080NT lethal = kills 2HG-producing HT-1080-NT fibrosarcoma cells | HT-1080-NT fibrosarcoma viability, CellTiter-Glo ATP luminescence, 48 h | Potency, µM (doses to about 46.1 µM), for inactives: at the top dose activity, negative = less viability, hits mostly cytotoxic | 1.6% of 360,000 active;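 further: NT is the 2HG producing partner of a matched IDH1 knockdown line; 0% = DMSO-treated cells and -100% = media-only wells without cells; nearly all actives have a fitted effect of over 55% in size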
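Viability of the 2HG-overproducing fibrosarcoma line after 48 hours of compound exposure at 37 degrees C was determined by luminescence with CellTiter-Glo, and concentration-effect curves were then fitted and categorized.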
TDP1 cell noCPT = qHTS for Inhibitors of human tyrosyl-DNA phosphodiesterase 1 (TDP1): qHTS in cells in absence of CPT; DT40 Tdp1-/- hTDP1 cells, no CPT, ATP luminescence, 48 h; AID 686978, 2013; Potency, µM (top dose mostly 46.2 µM), for the others: at the highest dose activity change, negative = growth inhibition, hits mostly inhibitors; 15% of 420,000 active; further: nearly all actives have a fitted effect of over 55% in size
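Chicken DT40 Tdp1-/- cells stably complemented with human TDP1 were seeded at 400 cells/well with DMSO in place of 20 nM camptothecin. After compound pinning, cells grew at least 48 hr at 37 °C; viability read by CellTiter-Glo luminescence.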
HT1080 IDH1KD tx = kills HT-1080 cells with IDH1 knockdown | HT-1080 IDH1 knockdown viability, ATP luminescence, 48 h | Potency, µM (top dose mostly 46.1 µM), inactives show at the highest dose activity, negative = toxicity, most hits filed as cytotoxic | 2% of 360,000 active | AID 686971;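 further: 0% = DMSO wells and -100% = cell-free medium wells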
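Using the IDH1-knockdown HT-1080 line run in the same batch and compound series as the NT line, viability after 48 h at 37 °C was determined by CellTiter-Glo luminescence and expressed as % activity.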
TDP1 cell CPT = growth inhibition of DT40 Tdp1-/-;hTDP1 cells with camptothecin (screen for TDP1 inhibitors); Potency, µM (highest dose often 46.2 µM), for the others: at the highest dose activity change, negative = growth inhibition, hits mostly inhibitors; 12% of 420,000 active; chicken DT40 Tdp1-/-;hTDP1 cells + 20 nM CPT, ATP luminescence, 48 h; further: nearly all actives have a fitted effect of over 55% in size
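Chicken DT40 Tdp1-/- cells complemented with human TDP1, 400 cells/well, exposed to compounds plus 20 nM camptothecin for at least 48 h at 37 C; viability read as ATP content by CellTiter-Glo luminescence.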
KB-3-1 cytotox = kills parental KB-3-1 adenocarcinoma cells; KB-3-1 viability, CellTiter-Glo ATP luminescence, 72 h; Potency, µM (highest dose often 46.1 µM), most hits filed as cytotoxic; 1.4% of 400,000 active; AID 1347075; further: nearly all actives have a fitted effect of over 60% in size
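Parental KB-3-1 viability, qHTS format: 72 h compound exposure, 37 °C; CellTiter-Glo; media-only wells and DMSO plates as controls; concentration-effect fits on corrected data.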
Starred values were filed as active, the others as inactive; i = inactive; ? = inconclusive; nt = no result shown; ! = not confirmed by another sample; [ ] = remark or other dose. The call rests on the fitted dose curve; in most records, active means well fitted curve in the direction sought with a large enough effect; inconclusive means small, poorly fitted or top-dose-only effect, or another doubt; inactive means no such curve, though single readings can be large; an effect the other way counts as inactive or inconclusive. Unless noted, on the % scale 0 is the no-effect control and ±100 the full control effect; potency means the concentration at half of the fitted maximal effect.

SMILES | KB-V1 MDR tox | HT1080NT lethal | TDP1 cell noCPT | HT1080 IDH1KD tx | TDP1 cell CPT | KB-3-1 cytotox
Cc1ccc2nc3c(cc(C(=O)NC4CCS(=O)(=O)C4)n3Cc3ccccc3)c(=O)n2c1 (stereo unspecified) | i | 8.2% | ? | 7.3% | ? | i
COC(C/C=C/[C@@H](O)[C@H](C)OCc1ccccc1)OC | i | 20.0% | 6.9% | 12.7% | 6.0% | i
CCOC(=O)c1sc2ncnc(N3CCN(CC)CC3)c2c1C | i | 2.3% | ? | 20.9% | 15.3% | i
Cn1c(CNC(=O)CNC(=O)c2ccc(F)cc2)cc(=O)n(C)c1=O | i | -1.3% | -8.1% | 9.9% | 7.6% | i
COc1ccccc1OCCCn1cc(C#N)c2ccccc21 | 5.17µM* | 0.3% | ? | -0.1% | -21.8% | 11.6µM*
COc1ccccc1N1CCN(S(=O)(=O)CCNC(=O)COc2ccccc2)CC1 | i | 1.4% | ? | -0.6% | ? | i
COc1ccccc1OCCC(=O)NCc1ccc2c(c1)OCO2 | i | -2.8% | ? | -18.9% | ? | i
N=C(CC(O)COc1ccccc1-c1ccccc1)N1CCCCC1 (stereo unspecified) | nt | nt | 3.26µM* | nt | 5.17µM* | nt
CN(C)CC1CCCCC1OC(=O)c1ccc(Cl)cc1 (stereo unspecified) | ? | 0.5% | ? | 2.4% | -16.4% | i
COc1cc(OC)c(NC(=O)NCCn2nnc3cc(S(=O)(=O)N(C)C)ccc32)cc1Cl | i | nt | -19.2% | nt | -1.8% | i
O=C(NN=Cc1cccc([N+](=O)[O-])c1)c1cccc2ccccc12 | i | 4.8% | ? | 10.7% | ? | i
Cc1ccccc1-c1nc(S(=O)(=O)c2ccc(Br)cc2)c(NCc2cccnc2)o1 | i | -0.9%[9.24 µM] | -24.6% | ? | -7.4% | i
COc1cccc(OC)c1C(=O)NC(C)C12CC3CC(CC(C3)C1)C2 (stereo unspecified) | i | -0.5% | ? | -2.1% | ? | i
COc1cccc(-c2ccc(NC(=O)C3CCCN(Cc4cnn(C(C)C)c4)C3)cc2)c1 (stereo unspecified) | i | 18.4µM* | ? | ? | 23.1µM* | ?
COCCn1c(=O)[nH]c2cc(C(=O)N3CCN(Cc4ccc5c(c4)OCO5)CC3)ccc2c1=O | i | 4.8% | -1.8% | 0.7% | -29.6% | i
C[C@@H](c1ccccc1)N1C[C@H]2CCCN2c2cc(Br)ccc2S1(=O)=O | ? | ? | ? | ? | 18.4µM* | ?
CCOc1ncccc1C(=O)N1CCCSC1=Nc1ccc(C(C)=O)cc1 | i | -1.8% | -4.3% | -4.7% | -16.4% | i
CCc1ccc(CN(C)CC(O)COc2cccc3ccccc23)cc1 (stereo unspecified) | i | ? | ? | ? | ? | i
C[C@@H]1CCCCO[C@H](CN(C)S(=O)(=O)c2cccs2)[C@H](C)CN([C@@H](C)CO)C(=O)c2cc(NC(=O)NC3CCCCC3)ccc2O1 | i | -9.4% | 11.6µM* | -6.6% | 18.4µM* | i
O=[N+]([O-])/C=C/c1cn(Cc2ccccc2)c2ccccc12 | ? | ? | 11.6µM* | ? | 18.4µM* | ?
COc1ccc(CNc2ncnc3nc[nH]c23)cc1 | i | 1.2% | 14.1µM*! | -4.7% | 14.1µM* | i
C=C(C)COc1ccc(-c2nc(N)ncc2-c2ccc(Br)cc2)c(O)c1 | ? | ? | ? | -24.9% | ? | 20.6µM*
CC(C)c1ccccc1-n1c(SCC(=O)c2ccc3c(c2)NC(=O)CO3)nc2ccccc2c1=O | ? | -19.3% | 23.1µM* | -8.7% | 18.4µM* | i
CN(CC(=O)N(C)CC(=O)Nc1c(Cl)cccc1Cl)Cc1ccccc1F | i | -1.5% | -17.9% | 0.0% | -3.3% | i
CCOc1ccccc1NS(=O)(=O)c1c(-c2ccc(C)cc2)csc1C(=O)OC | i | nt | 16.4µM* | nt | ? | ?
SMILES | KB-V1 MDR tox | HT1080NT lethal | TDP1 cell noCPT | HT1080 IDH1KD tx | TDP1 cell CPT | KB-3-1 cytotox
COc1ccc(-c2nnc(Sc3nc4ccccc4o3)c3ccccc23)cc1 | ? | ? | 20µM* | ? | ? | i
COc1ccc(OCC(=O)N2CCN(c3nnc(-c4ccc(C)cc4)c4ccccc34)CC2)cc1 | 5.17µM* | ? | 16.4µM* | ? | 16.4µM* | ?
O=C(NCc1ccco1)c1ccccc1 | i | 7.7% | -0.1% | 0.3% | 2.1% | i
O=C(COc1ccccc1)NC(=S)Nc1cccc2c(O)cccc12 | i | ? | 25.9µM* | ? | ? | i
COc1cc(-c2coc3cc(OC)c(OC)c(OC)c3c2=O)cc(OC)c1OC | nt | nt | -12.3% | nt | -2.1% | nt
Nc1c(Cl)cc(C2=NCCn3nc4ccccc4c32)cc1Cl | 20.6µM* | -11.3% | ? | -6.6% | 23.1µM* | 6.51µM*
N#CC(c1cccc(Cl)c1)c1ccc2c(C(F)(F)F)cc(C(F)(F)F)nc2n1 (stereo unspecified) | 0.92µM* | 9.2µM* | 1.64µM* | ? | 1.46µM* | ?
Clc1nc(-c2ccccc2)c2ccccc2n1 | ? | -2.4% | -1.6% | -3.7% | 12.6% | i
CC1(C)CC(N=Cc2c(O)n(Cc3ccc4c(c3)OCO4)c(=O)c3ccccc23)CC(C)(C)N1 | i | 18.4µM* | 7.31µM* | 7.31µM* | 6.51µM* | i
COc1cccc(CNC(=O)c2c(OC)cc(=O)n3c2CCN(C(=O)c2csc(C)n2)CC3)c1 | nt | nt | -0.9% | nt | 0.1% | nt
C[C@H](c1ccccc1)N1C[C@@H](COCc2ccccc2)Oc2cc(N3CC[C@H](N(C)C)C3)ccc2S1(=O)=O | 23.1µM* | ? | 16.4µM* | ? | ? | i
CN1CCC(OC(=O)C(Oc2ccc(Cl)cc2)Oc2ccc(Cl)cc2)CC1 | nt | nt | -3.7% | nt | 1.3% | nt
COC(=O)[C@@]1(Cc2ccc(F)cc2)[C@H]2c3cc(C(=O)N(C)C)n(Cc4ccc(C)o4)c3C[C@H]2CN1C(=O)c1ccccc1 | 16.4µM* | ? | 20.6µM* | 20.6µM* | 16.4µM* | ?
CCN(CC(=O)Nc1ccccc1C(=O)Nc1ccccc1)Cc1nc2ccccc2c(=O)[nH]1 | i | -7.2% | -1.0% | 16.7% | 10.7% | i
Cc1ccc(N2C(=O)C3C4C=CC(CNC(=S)Nc5ccc(F)cc5)(O4)C3C2=O)cc1 (stereo unspecified) | i | 3.4% | 18.4µM* | -0.4% | ? | i
